We go through 70 molecules from PubChem BioAssay AID588354 (The Scripps Research Institute Molecular Screening Center, 2011).

Among all 360,000 compounds or so, about 430 (0.12%) were called active.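 How the source made its calls: active means inhibition above the campaign mean plus 3 SD, with each screening campaign given its own cutoff (cut at about 60% in these data); inactive means the rest.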 The full list was thinned out, with actives kept by preference.

The target of this experiment is Nuclear receptor coactivator 1 (Homo sapiens) (UniProt Q15788). Kind of experiment: NCOA1 GAL4-fusion reporter inhibition – cell-based, luminescence, primary screen (AID 588354).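 Further: 0% = DMSO treated cells and 100% = gossypol at 36 µM.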 The note with it: HEK293 GAL4-SRC1 luciferase reporter, at 3.6 µM, hits give high values.
Nuclear receptor coactivator 1 (Homo sapiens), sequence (Q15788 whole entry, looked up, the tested form may be a part): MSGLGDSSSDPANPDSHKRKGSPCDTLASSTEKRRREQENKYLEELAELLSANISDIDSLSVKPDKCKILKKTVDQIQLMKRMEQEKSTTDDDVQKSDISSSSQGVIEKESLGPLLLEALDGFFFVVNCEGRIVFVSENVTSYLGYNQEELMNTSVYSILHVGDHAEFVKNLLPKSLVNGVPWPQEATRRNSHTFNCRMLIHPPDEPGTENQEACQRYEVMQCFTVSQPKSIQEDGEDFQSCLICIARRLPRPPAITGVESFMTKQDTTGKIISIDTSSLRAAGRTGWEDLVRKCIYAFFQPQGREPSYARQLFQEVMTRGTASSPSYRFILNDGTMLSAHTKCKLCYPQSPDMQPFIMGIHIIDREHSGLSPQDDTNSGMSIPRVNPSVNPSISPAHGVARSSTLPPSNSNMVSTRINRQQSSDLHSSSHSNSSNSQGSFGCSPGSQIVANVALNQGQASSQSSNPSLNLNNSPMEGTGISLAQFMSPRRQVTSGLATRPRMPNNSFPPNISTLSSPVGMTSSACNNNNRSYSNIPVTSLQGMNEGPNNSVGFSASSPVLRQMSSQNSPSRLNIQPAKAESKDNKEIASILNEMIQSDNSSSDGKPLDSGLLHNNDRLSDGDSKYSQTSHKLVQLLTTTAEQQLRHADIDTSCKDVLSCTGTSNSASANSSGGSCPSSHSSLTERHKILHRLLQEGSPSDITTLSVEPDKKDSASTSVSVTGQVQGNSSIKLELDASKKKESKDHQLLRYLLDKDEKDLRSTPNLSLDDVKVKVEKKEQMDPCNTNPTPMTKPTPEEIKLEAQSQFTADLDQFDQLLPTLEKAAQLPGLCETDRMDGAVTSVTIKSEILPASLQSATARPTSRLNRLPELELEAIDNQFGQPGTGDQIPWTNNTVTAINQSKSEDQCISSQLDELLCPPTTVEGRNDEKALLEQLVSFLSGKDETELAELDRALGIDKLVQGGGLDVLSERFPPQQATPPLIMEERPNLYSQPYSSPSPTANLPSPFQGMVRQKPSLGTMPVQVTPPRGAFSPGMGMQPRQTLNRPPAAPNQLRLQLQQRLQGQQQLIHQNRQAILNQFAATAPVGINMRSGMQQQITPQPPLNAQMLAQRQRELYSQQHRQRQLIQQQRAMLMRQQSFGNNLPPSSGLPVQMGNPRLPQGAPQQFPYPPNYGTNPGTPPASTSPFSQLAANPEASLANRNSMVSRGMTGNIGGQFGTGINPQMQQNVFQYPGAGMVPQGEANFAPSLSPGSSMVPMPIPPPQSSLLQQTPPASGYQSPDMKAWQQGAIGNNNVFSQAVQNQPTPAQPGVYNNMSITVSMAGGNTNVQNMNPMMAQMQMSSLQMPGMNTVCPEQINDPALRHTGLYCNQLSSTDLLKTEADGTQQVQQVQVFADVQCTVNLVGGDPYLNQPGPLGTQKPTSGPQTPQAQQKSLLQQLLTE
`CC(C)(C)c1ccc(Oc2ccc(N)cc2)cc1`: the inhibition is 74% (active).
In the case of `COc1ccc(NC(=O)CSc2nc(NS(=O)(=O)c3ccc(C)cc3)cc(=O)[nH]2)cc1`, the inhibition was -19.6% (inactive).
In the case of `C[C@@H]1C[C@@H]2O[C@H]2/C=C\C=C\C(=O)Cc2c(Cl)c(O)cc(O)c2C(=O)O1`, the inhibition was 53.8% (inactive).
Regarding `COc1cc(OC)cc(-c2cc3ccc(F)cc3cn2)c1`, the inhibition was -60% (inactive).
To `COc1ccc(CNC(=O)COC(=O)c2sccc2C)cc1OC` belongs 2.6% (inactive).
For `CCOC(=O)CC1COCCN1C(=O)c1cc(COc2ccc(F)c(F)c2)on1` (stereo not given) the value was -5.67% (inactive); for `CCCCNS(=O)(=O)c1ccc2nc(SCC(=O)Nc3cc(C)cc(C)c3)[nH]c2c1`, 12% (inactive).
To `COCOc1cc(O)c(C(=O)/C=C/c2ccc(OCOC)c(OCOC)c2)c(OCOC)c1` belongs -3.45% (inactive).
As to `CCOP1(=O)C=C(C(C)(C)C)OC1c1ccc(F)cc1` (stereo not given), the inhibition was -6.16% (inactive).
To `O=C(Nc1cc(S(=O)(=O)N2CCOCC2)ccc1N1CCOCC1)c1c(F)cccc1Cl` belongs 4.42% (inactive); to `CCCCN(C(=O)CCNC(=O)NC12CC3CC(CC(C3)C1)C2)c1c(N)n(CCCC)c(=O)[nH]c1=O`, 4.35% (inactive).
For `COc1ccc(OC)c(Nc2nc3ccccc3n3cnnc23)c1` the value was 1.7% (inactive); for `C=CCC1(CC=C)CCCN1C(=O)c1cc(COc2ccc(-n3cncn3)cc2)on1`, -1.06% (inactive).
For `CC1(C(=O)O)CCC(C(=O)Nc2ccc(Cl)c(Cl)c2)C1(C)C` (stereo not given) the value was 1.51% (inactive).
`CCN(C(=O)COC(=O)CCOc1cccc(C)c1)c1c(N)n(Cc2ccccc2)c(=O)[nH]c1=O`: the inhibition is 4.13% (inactive).
For `COc1ccc(OC)c(S(=O)(=O)Nc2cccc(-c3ccc4nncn4n3)c2)c1` the value was -20.7% (inactive); for `O=C(NCc1ccccc1Cl)C1CCCN1S(=O)(=O)c1ccc(F)cc1` (stereo not given), -10.6% (inactive); for `CCN(CC)CCCNC(=O)c1c(O)c2cc(F)cc3c2n(c1=O)C(C)CC3` (stereo not given), -12.1% (inactive).
Take `CC(C)(C)C(=O)NCCCNc1ccc([N+](=O)[O-])cc1`: the inhibition is -24.3% (inactive).
To `C=CCOc1ccccc1/C=N/NC(=O)Cc1ccccc1` belongs -8.79% (inactive); to `Cc1ccc(NC(=O)CN2CCC3(O)CCCCC3C2c2ccc3c(c2)OCO3)c(C)c1` (stereo not given), 5.71% (inactive).
To `CSc1ncccc1C(=O)Nc1cccc(S(=O)(=O)N2CCOCC2)c1` belongs -16.1% (inactive); to `CN(C)c1ccc(CSc2ccccc2)cc1`, -41.4% (inactive).
To `CCC(C)c1ccccc1NC(=O)CN(C)CC(=O)Nc1ccccc1SC` (stereo not given) belongs 3.11% (inactive); to `CC(C)(C)c1ccccc1NC(=O)CN1C(=O)NC2(CCCC2)C1=O`, -13.8% (inactive); to `N#CC1(NC(=O)COc2ccc3oc4ccccc4c3c2)CCCCC1`, 2.18% (inactive).
As to `Cc1ccnc2nc(C(=O)OCC(=O)N(CC(C)C)CC(C)C)nn12`, the inhibition is 2.84% (inactive).
To `C[C@H]1CN([C@@H](C)CO)C(=O)c2cc(-c3cccc(F)c3)cnc2O[C@@H]1CN(C)S(C)(=O)=O` belongs 4.48% (inactive).
For the molecule `CCOc1ccc(S(=O)(=O)N2CCC(C(=O)NCC(=O)Nc3cccc(Cl)c3C)CC2)cc1`, the inhibition was -15% (inactive).
To `O=c1ccc2c(-c3ccccc3S(=O)(=O)O)c3ccc(O)c(O)c3oc-2c1O` belongs 13.4% (inactive); to `COc1ccc(-c2nnc(SCC(=O)Nc3cccnc3Cl)n2C)cc1`, 16.4% (inactive).
For `CC1CC(NC(=S)N(C)C)CC(C)(C)C1` (stereo not given) the value was 0.06% (inactive); for `Nc1c(N(CCCO)C(=O)C2CCCC2)c(=O)[nH]c(=O)n1Cc1ccccc1`, -4.42% (inactive).
For `C[C@H]1CN([C@@H](C)CO)C(=O)c2cc(Br)cnc2O[C@H]1CN(C)S(=O)(=O)c1cccs1`, the inhibition was -44.2% (inactive).
For `CCCCCCCCn1c2c(c(=N)c3c1CCC3)CCCC2` the value was 69% (active); for `COCCOC1CCN(C(=O)c2ccc(OC)c(OC3CCN(C(C)C)CC3)c2)CC1`, -0.27% (inactive); for `C[C@@H](NC(=O)c1nc[nH]c1C(=O)N1CCN(C(=O)OC(C)(C)C)CC1)c1ccccc1`, -15.6% (inactive).
Take `CN(Cc1ccc(CNC[C@H]2O[C@@H](n3cnc4c(N)ncnc43)[C@H](O)[C@@H]2O)o1)S(C)(=O)=O`: the inhibition is -4.89% (inactive).
For `CC(OC(=O)c1ccc(-n2cnnn2)cc1)C(=O)NCc1ccccc1` (stereo not given), the inhibition was -1.03% (inactive).
For `Cc1cc(NC(=O)CSC2=NS(=O)(=O)c3cc(Cl)ccc3N2)no1` the value was -31% (inactive); for `O=C(O)C1C2CC2CN1C(=O)c1ccc(Cl)cc1Cl` (stereo not given), 10.7% (inactive); for `O=C(COC(=O)CCOc1ccccc1)Nc1cc(S(=O)(=O)N2CCCCC2)ccc1Cl`, -9.87% (inactive).
With `Cc1cc(C)cc(NC(=O)CSCc2cnn(-c3ccccc3)c2-n2cccc2)c1`, the inhibition is 0.69% (inactive).
To `O=C(NCCN1CCOCC1)c1cc(Sc2cccc(Cl)c2)nc2ccccc12` belongs -5.48% (inactive); to `CCOc1ccccc1NS(=O)(=O)c1c[nH]c(C(=O)OC)c1`, -15% (inactive).
For `O=C(N/N=C/c1ccccc1O)/C(=C/c1ccccc1)CCO` the value was 30.9% (inactive).
For `O=C(CC(O)(C(F)(F)F)C(F)(F)F)Nc1ccc(Cl)c(Cl)c1` the value was 71.9% (active); for `CCc1ccc(C(=O)N2CCN(S(=O)(=O)c3sc(C(=O)O)c(C)c3C(=O)O)CC2)cc1`, -9.2% (inactive).
As to `CCn1nc(C)c(CNC(=O)C2CCC(=O)N(Cc3cccc(F)c3)C2)c1C` (stereo not given), the inhibition was -37.5% (inactive).
For the molecule `CC1(C)CC(CNCCC(c2ccc(F)cc2)c2ccco2)CCO1` (stereo not given), the inhibition was 12.7% (inactive).
To `COCCn1c(N)c(NCc2ccccc2)c(=O)[nH]c1=O` belongs -11.5% (inactive); to `O=S(=O)(c1ccc(Cl)cc1)c1nc(-c2ccccc2F)oc1NCCN1CCOCC1`, -8.54% (inactive); to `O=C(CCCN=C1NS(=O)(=O)c2ccccc21)OCC(=O)c1ccc(F)c(F)c1`, -0.01% (inactive).
For `CC(NC(=O)c1ccccc1C(=O)O)c1ccc(-n2ccnc2)cc1` (stereo not given) the value was -1.09% (inactive); for `Nc1cc2c(cc1Br)-c1ccc(F)cc1C2=O`, -13.1% (inactive); for `Cn1c(-c2ccc(C(F)(F)F)cc2)cc2onc(-c3ccccc3)c2c1=O`, -53.3% (inactive).
To `CCCCc1nc2c(=O)[nH]c3ccccc3c2o1` belongs -5.89% (inactive); to `CCN(Cc1ccccc1)C(=O)CSc1nc(C)cc2c1C(=O)OC2`, -20% (inactive); to `CCC(C)NC(=O)c1cc(Cl)ccc1OC` (stereo not given), 3% (inactive).
In the case of `Cc1[nH]c(C)c(S(=O)(=O)N2CCC(C)CC2)c1C(=O)N1CCCC1`, the inhibition is 0.69% (inactive).
For `CCN(CC(=O)Nc1ccc2c(c1)OCCO2)Cc1cc(=O)oc2cc(C)c(C)cc12` the value was 1.42% (inactive); for `CCN(CC)S(=O)(=O)c1ccc(N2CCN(C)CC2)c(NC(=O)Nc2ccccc2F)c1`, -0.49% (inactive); for `COc1cc2c3c(c1)/C(=C1/SC(=S)NC1=O)C(=O)N3C(C)(C)C=C2C`, -18% (inactive).
For the molecule `O=C(NCc1ccccc1)C(c1ccco1)N(C(=O)c1csnn1)c1ccccc1F` (stereo not given), the inhibition is -7.13% (inactive).
For `C[C@@H](C(=O)N1CCNCC1)n1cc(CCC(=O)O)nn1` the value was 3.05% (inactive); for `COc1cccc(/C=C(/CC(=O)Nc2ccc(N3CCOCC3)cc2)c2nc3ccccc3s2)c1`, -38.5% (inactive).
To `CN1CCN(C(=O)C(=O)c2cn(CC(=O)N3CCCC3)c3ccccc23)CC1` belongs -22.3% (inactive); to `Cn1cc(/C=C/C(=O)N2CCCC(C(=O)c3ccc(C(F)(F)F)cc3)C2)cn1` (stereo not given), 8.39% (inactive).
Regarding `CC(C)(C)SCCSC1=CC(=O)CC(c2ccccc2)C1` (stereo not given), the inhibition was -111% (inactive).
To `Cc1cccc(C)c1Cn1c(C)c(C(=O)NCc2cccc(Cl)c2)sc1=O` belongs -0.2% (inactive).
